This is a sample that favours compounds with a hit; in the whole collection about 27% have one here.
CYP2C19 inh: blocks human cytochrome P450 2C19; P33261; CYP2C19 Supersomes, luciferin-H EGE luminescence, 30 min; inhibition, % at 5 µM; actives 21% (n = 96,000); AID 778;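 active = CYP2C19 inhibition above a set limit at 5 µM in the primary screen, cut at about 50% in these data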;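 note: plate controls were negative control wells for no effect and 2.5 mM tranylcypromine positive control for full effect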
Target sequence (P33261 whole entry, looked up): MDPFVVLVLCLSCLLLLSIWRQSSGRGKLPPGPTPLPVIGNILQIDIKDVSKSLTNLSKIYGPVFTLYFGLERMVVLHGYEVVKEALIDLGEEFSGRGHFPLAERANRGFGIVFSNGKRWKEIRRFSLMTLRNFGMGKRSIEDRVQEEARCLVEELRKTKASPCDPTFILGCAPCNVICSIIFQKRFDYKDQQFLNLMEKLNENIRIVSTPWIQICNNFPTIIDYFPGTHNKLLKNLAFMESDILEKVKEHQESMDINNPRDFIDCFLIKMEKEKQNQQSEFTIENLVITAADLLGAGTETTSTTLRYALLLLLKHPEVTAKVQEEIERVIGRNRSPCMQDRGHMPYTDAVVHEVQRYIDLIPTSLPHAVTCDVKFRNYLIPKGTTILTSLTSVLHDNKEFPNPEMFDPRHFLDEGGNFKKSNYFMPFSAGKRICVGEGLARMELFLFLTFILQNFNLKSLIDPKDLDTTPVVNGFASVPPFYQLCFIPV
CYP2C9 inhib: inhibitors of human CYP2C9; AID 777; CYP2C9 Supersomes, luciferin-H conversion, luminescence; P11712; actives 20% (n = 96,000); inhibition, % at 5 µM;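 active = blocking of liver enzyme CYP2C9 beyond about 50% at 5 µM, limit read from the data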
CYP2C9 activ: CYP2C9 (human) activation. activation factor at 5 µM. AID 1024. recombinant CYP2C9, luciferin-H conversion, luminescence; active compounds read high; factor 1 = untreated enzyme, 0 = blocked. actives 1.4% (n = 96,000);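 active = activation factor of 2 or more for CYP2C9 at a 5 µM dose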;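 note: 0 = sulfaphenazole-blocked wells and 1 = vehicle-only wells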
CYP2C19 activ: activators of human cytochrome P450 2C19. P33261. recombinant CYP2C19, luciferin-H EGE luminescence; active compounds read high; 0 = fully inhibited enzyme, 1 = untreated enzyme. activation factor at 5 µM. 96,000 tested, under 10 active. AID 1025;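 active = activation factor of at least 2 at 5 µM in the primary screen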;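 note: 0 = wells with 2.5 mM tranylcypromine and 1 = vehicle-only wells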
Cav3 T inh: blocks human Cav3.2 T-type calcium channel. O95180. Cav3.2-expressing cells, Fluo-4 calcium fluorescence FDSS; active compounds read low. B-score at 10 µM. actives 4% (n = 100,000). AID 449739;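 active = single-dose well whose peak fluorescence ratio is a statistical outlier from its plate by either plate-standardised score or position-corrected B-score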
* hit, by the source's call; nt = no result given.

SMILES	CYP2C19 inh	CYP2C9 inhib	CYP2C9 activ	CYP2C19 activ	Cav3 T inh
COc1ccc(C(=O)NCc2nnc(SC)n2C2CCCCC2)cc1	nt	nt	nt	nt	-0.775
Cc1cc(C(=O)COC(=O)c2ccc3c(c2)OCO3)c(C)n1Cc1cccs1	47.9	19.1	0.8	0.5	-0.647
Clc1ccc(-n2cccc2/C=N/n2cnnc2)cc1	57.0*	55.7*	0.4	0.4	0.979
CC(C)Oc1ccc2c3c(c(=O)oc2c1)CCC3	78.6*	24.3	0.8	0.2	-0.584
Cc1ccc2cccc(NC(=S)NC(=O)c3ccccc3)c2n1	16.0	-168.0	2.7*	0.8	0.0136
Cn1c(SCC(=O)N2CCCc3ccccc32)nnc1-c1cccs1	46.9	7.2	0.9	0.5	0.769
Cc1cccc(C)c1NC(=O)c1cc(S(=O)(=O)N2CCOCC2)ccc1F	nt	nt	nt	nt	-0.0152
CCCCCOP(=O)(OCCCCC)C1(NS(=O)(=O)c2ccccc2)C=CC(=O)c2ccccc21 (centres undefined)	7.8	56.1*	0.4	0.9	-0.101
CC(O)Cn1c(=O)c2c(nc(Br)n2Cc2ccccc2)n(C)c1=O (centres undefined)	nt	nt	nt	nt	1.32
CC1CCCCC1NS(=O)(=O)c1ccc(S(=O)(=O)N2CCN(CCC#N)CC2)cc1 (centres undefined)	52.4*	45.0	0.6	0.5	0.112
COc1ccc(C(C(C(=O)c2cccs2)N2CCOCC2)N2CCOCC2)cc1OC (centres undefined)	5.7	-1.5	1	0.9	0.0556
O=C(COC(=O)CNC(=O)C1CCCCC1)Nc1ccc2ccccc2c1	69.0*	35.5	0.6	0.3	-0.634
C#Cc1ccc([C@@H]2C=C(C(=O)O)O[C@H](OCc3ccc(CO)cc3)C2)cc1	nt	nt	nt	nt	0.634
COC(=O)CNc1nc(OC)nc(N(C)C)n1	-20.8	-32.5	1.3	1.2	-0.247
O=C(NCc1ccco1)c1sc(=S)n2c1[nH]c(=O)c1ccccc12	29.2	98.8*	0	0.7	-2.66
CCCn1nnnc1NCc1ccccc1OCc1cccs1	24.5	41.6	0.6	0.8	-0.66
O=C(C1=C[C@@H](c2ccc(Br)cc2)C[C@@H](OCc2ccc(CO)cc2)O1)N1CCN(Cc2ccc3c(c2)OCO3)CC1	nt	nt	nt	nt	-2.18
O=C(NCCS(=O)CCNC(=O)C(F)(F)F)C(F)(F)F	-6.0	-5.8	1.1	1.1	0.75
C/C(=N/OC(=O)c1c(F)cccc1F)c1nccs1	13.9	-10.5	1.1	0.9	-4.65*
CCCCN=Cc1sc2ccc(OCC)cc2c1O	94.1*	-9.3	1.1	0.1	-0.982
CC(=O)N(Cc1ccc2c(c1)OCO2)C1CC(=O)N(CCc2ccccc2)C1=O (centres undefined)	69.6*	53.3*	0.5	0.3	1.03
O=C(CCCCCNS(=O)(=O)c1ccc(Br)cc1)NCCN1CCOCC1	-10.8	2.0	1	1.1	0.975
COC(=O)c1ccccc1N(Cc1ccccc1)S(C)(=O)=O	78.3*	29.3	0.7	0.2	0.453
Cc1ccc(S(=O)(=O)/N=C2/C=C(C3C(=O)CC(C)(C)CC3=O)C(=O)c3ccccc32)cc1	0.4	62.3*	0.4	1	1.23
C#CCOc1ccc(Cl)cc1/C=N/O	51.2*	44.6	0.6	0.5	0.0414
SMILES	CYP2C19 inh	CYP2C9 inhib	CYP2C9 activ	CYP2C19 activ	Cav3 T inh
CN1C(=O)COc2ccc(C(=O)c3oc4ccccc4c3-c3cnc4c(c3)COc3ccccc3-4)cc21	nt	nt	nt	nt	-3.16
O=C1c2ccccc2C(=O)N1CCCOc1ccccc1	84.7*	20.4	0.8	0.2	nt
CN(C)c1ccc(CNC(=O)CN(C)S(=O)(=O)c2cccc3cccnc23)cc1	70.3*	44.3	0.6	0.3	-0.458
Cc1ccc(NC(=O)COC(=O)c2ccc3c(c2)NC(=O)C2CCCN32)cc1C (centres undefined)	18.2	-7.0	1.1	0.8	-0.0622
Cn1cc(SCC(=O)NCc2ccc3c(c2)OCO3)c2ccccc21	99.9*	68.6*	0.3	0	-2.56
Cc1cc(C)n2ncc(C(=O)NCc3cccnc3)c2n1	8.6	2.9	1	0.9	0.642
COc1cccc(NC(=O)c2ccc(-n3cccn3)nc2)c1	18.2	21.8	0.8	0.8	1.46
Cc1ccc(N2C(=O)c3ccc(C(=O)N4CCOCC4)cc3C2=O)cc1C	nt	nt	nt	nt	1.54
Cc1ccc(S(=O)(=O)c2cc3c(=O)n4cccc(C)c4nc3n(CC3CCCO3)c2=N)cc1 (centres undefined)	8.9	17.9	0.8	0.9	nt
CCCCc1c(O)nc(SCC(=O)Nc2ccc3c(c2)CCC3)[nH]c1=O	39.5	49.0	0.5	0.6	-5.66*
Cn1c(SCC(=O)N2CCc3ccccc32)nnc1C1CC1	76.2*	7.5	0.9	0.2	0.363
